Some of the results follow. Calls of active or inactive are those of the source. Rule as the data show it, unless noted: active = response below about 50% or above about 160%; inactive = in between.
Experiments:
[1] = molecular target: Regulator of G-protein signaling 16 (Homo sapiens) (UniProt O15492); experiment: modulators of RGS–Galpha-o binding, primary screen, biochemical, multiplexed beads, flow cytometry, RGS4/7/8/16/19 (AID 1504; call rule not given here;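 also: fluorescently labeled Galpha-o bound to GDP with aluminium fluoride binding biotinylated RGS beads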); conditions: multiplexed bead flow cytometry, measured here: RGS16 interaction, at 10 µM
[2] = molecular target: Regulator of G-protein signaling 19 (Homo sapiens) (UniProt P49795); experiment: as above; conditions: multiplexed bead flow cytometry, measured here: RGS19 interaction, at 10 µM
[3] = molecular target: Regulator of G-protein signaling 7 (Homo sapiens) (UniProt P49802); experiment: as above; conditions: multiplexed bead flow cytometry, measured here: RGS7 interaction, at 10 µM
[4] = molecular target: Regulator of G-protein signaling 8 (Homo sapiens) (UniProt P57771); experiment: as above; conditions: multiplexed bead flow cytometry, measured here: RGS8 interaction, at 10 µM
[5] = disruption of biotin probe capture by avidin, counter-screen for RGS protein interaction modulators, biochemical, flow cytometry, bead-based (AID 1783;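 active = inhibition above 50%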;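 also: median green fluorescence of gated singlet beads compared with DMSO control wells; 0% = DMSO wells and 100% = complete loss of bead fluorescence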); conditions: streptavidin beads, fluorescein-biotin binding; at 10 µM, stronger effect = higher value
[6] = molecular target: Guanine nucleotide-binding protein G(o) subunit alpha (Homo sapiens) (UniProt P09471); experiment: RGS8-Galphao binding modulators, confirmation, biochemical, multiplexed bead flow cytometry, single concentration (AID 1836; in the data active = binding response below about 72% or above about 130%; inactive = in between;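 also: Galphao activated as GDP AlF4 complex before binding bead RGS8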); conditions: bead-based flow cytometry RGS8-Galphao binding, fluorescence; at 10 µM; actives lie on both sides
[7] = molecular target: Guanine nucleotide-binding protein G(o) subunit alpha (Homo sapiens) (UniProt P09471); experiment: RGS7-Galphao binding modulators, confirmation, biochemical, multiplexed bead flow cytometry, single concentration (AID 1837; in the data active = response below about 75% or above about 130%; inactive = in between;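 also: fluorescent Galphao activated with GDP and aluminum fluoride binding bead-coupled RGS7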); conditions: bead-based flow cytometry RGS7-Galphao binding; at 10 µM; actives lie on both sides
[8] = molecular target: Regulator of G-protein signaling 16 (Homo sapiens) + Guanine nucleotide-binding protein G(o) subunit alpha (Homo sapiens) (UniProt O15492+P09471); experiment: modulators of RGS16-Galphao protein binding, confirmation, biochemical, single concentration, multiplexed bead flow cytometry (AID 1838; in the data active = response below about 74% or above about 130%; inactive = in between;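 also: Galphao activated as the GDP aluminium fluoride complex binding bead-coupled RGS16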); conditions: bead-based flow cytometry, at 10 µM, actives lie on both sides
[9] = molecular target: Guanine nucleotide-binding protein G(o) subunit alpha (Homo sapiens) (UniProt P09471); experiment: modulators of RGS4-Galphao protein binding, confirmation, biochemical, single concentration, multiplexed bead flow cytometry (AID 1840; in the data active = binding response below about 74% or above about 130%; inactive = in between); conditions: at 10 µM, actives lie on both sides
[10] = molecular target: Guanine nucleotide-binding protein G(o) subunit alpha (Homo sapiens) + Regulator of G-protein signaling 19 (Homo sapiens) (UniProt P09471+P49795); experiment: regulators of RGS19-Galphao binding, confirmation, biochemical, single point, multiplexed bead flow cytometry (AID 1841); conditions: bead-based flow cytometry RGS19-Galphao binding; at 10 µM; actives lie on both sides;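 also: 100% = no compound control and 0% = blank background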
[11] = molecular target: Regulator of G-protein signaling 4 (Homo sapiens) + Guanine nucleotide-binding protein G(o) subunit alpha (Homo sapiens) (UniProt P49798+P09471); experiment: modulators of RGS–Galpha-o binding, primary screen, biochemical, multiplexed beads, flow cytometry, RGS4/7/8/16/19 (AID 1504); conditions: multiplexed bead flow cytometry, at 10 µM;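 also: fluorescently labeled Galpha-o bound to GDP with aluminium fluoride binding biotinylated RGS beads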
Regulator of G-protein signaling 4 (Homo sapiens) + Guanine nucleotide-binding protein G(o) subunit alpha (Homo sapiens), sequence (P09471 whole entry, looked up): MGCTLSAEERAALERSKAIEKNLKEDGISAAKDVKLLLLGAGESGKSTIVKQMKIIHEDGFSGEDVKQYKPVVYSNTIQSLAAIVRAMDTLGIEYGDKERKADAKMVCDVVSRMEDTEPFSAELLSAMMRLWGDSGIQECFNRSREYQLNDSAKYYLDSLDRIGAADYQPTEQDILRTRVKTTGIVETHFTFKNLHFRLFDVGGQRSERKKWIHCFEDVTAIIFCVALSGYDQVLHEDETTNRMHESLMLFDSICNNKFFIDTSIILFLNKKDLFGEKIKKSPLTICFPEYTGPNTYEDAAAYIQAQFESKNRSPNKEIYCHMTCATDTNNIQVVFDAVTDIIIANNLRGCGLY
Regulator of G-protein signaling 4 (Homo sapiens) + Guanine nucleotide-binding protein G(o) subunit alpha (Homo sapiens), sequence (P49798 whole entry, looked up): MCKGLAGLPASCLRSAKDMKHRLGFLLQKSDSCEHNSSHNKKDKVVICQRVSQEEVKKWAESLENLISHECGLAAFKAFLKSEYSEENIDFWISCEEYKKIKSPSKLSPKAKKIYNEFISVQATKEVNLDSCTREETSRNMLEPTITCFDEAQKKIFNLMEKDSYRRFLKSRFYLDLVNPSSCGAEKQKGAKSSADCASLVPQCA

Guanine nucleotide-binding protein G(o) subunit alpha (Homo sapiens) + Regulator of G-protein signaling 19 (Homo sapiens), sequence (P09471 whole entry, looked up): as the sequence (P09471 whole entry, looked up) above
Guanine nucleotide-binding protein G(o) subunit alpha (Homo sapiens) + Regulator of G-protein signaling 19 (Homo sapiens), sequence (P49795 whole entry, looked up): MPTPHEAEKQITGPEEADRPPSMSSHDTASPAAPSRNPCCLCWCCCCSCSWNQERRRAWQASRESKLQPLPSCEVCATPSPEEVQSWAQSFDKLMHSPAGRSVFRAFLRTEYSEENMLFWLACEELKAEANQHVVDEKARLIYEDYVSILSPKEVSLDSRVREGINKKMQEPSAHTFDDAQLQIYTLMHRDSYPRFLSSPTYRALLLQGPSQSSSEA
Guanine nucleotide-binding protein G(o) subunit alpha (Homo sapiens), sequence (P09471 whole entry, looked up): as the sequence (P09471 whole entry, looked up) above
Regulator of G-protein signaling 16 (Homo sapiens) + Guanine nucleotide-binding protein G(o) subunit alpha (Homo sapiens), sequence (O15492 whole entry, looked up): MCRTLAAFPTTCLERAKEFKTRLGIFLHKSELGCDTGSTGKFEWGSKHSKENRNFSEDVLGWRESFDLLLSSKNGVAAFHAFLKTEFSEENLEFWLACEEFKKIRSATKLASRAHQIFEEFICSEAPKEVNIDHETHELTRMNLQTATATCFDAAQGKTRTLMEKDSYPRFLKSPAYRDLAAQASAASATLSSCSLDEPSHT
Regulator of G-protein signaling 16 (Homo sapiens) + Guanine nucleotide-binding protein G(o) subunit alpha (Homo sapiens), sequence (P09471 whole entry, looked up): as the sequence (P09471 whole entry, looked up) above

SMILES | RGS16–Galpha-o binding response [1] | RGS19–Galpha-o binding response [2] | RGS7–Galpha-o binding response [3] | RGS8–Galpha-o binding response [4] | inhibition [5] | binding response (% of control) [6] | response (percent of control binding) [7] | response (% of control binding) [8] | binding response (% of control) [9] | response (percent of control binding) [10] | RGS4–Galpha-o binding response [11]
COc1ccccc1NC(=O)CCCc1c[nH]c2ccccc12 | 109% | 78.4% | 312% | 85% | 2.9% (inactive) | 95.7% (inactive) | 89.4% (inactive) | 97.2% (inactive) | 92.5% (inactive) | 92.9% (inactive) | 
CN(C)CCNC(=O)/C(=C/c1cccc([N+](=O)[O-])c1)NC(=O)c1ccccc1 | 219% | -55.8% | 113% | 124% | -1.3% (inactive) | 103% (inactive) | 105% (inactive) | 101% (inactive) | 104% (inactive) | 91.3% (inactive) | 119% (active)
COc1cccc(C(=O)NCCSc2ccc(Br)cc2)c1 | 11.1% | 1100% | 16.5% | 20.7% | -0.2% (inactive) | 103% (inactive) | 106% (inactive) | 104% (inactive) | 104% (inactive) | 83.7% (inactive) | 
CCOC(=O)C1Sc2[nH]c(=O)sc2C(c2ccc(Cl)cc2)C1C(=O)OCC (stereo not drawn) | -39.2% | 128% | -17.7% | 7.38% |  |  |  |  |  |  | 
CN1CCN(C(CNS(=O)(=O)c2cccs2)c2cccnc2)CC1 (stereo not drawn) | -5.62% | 168% | -9.98% | 10.6% |  |  |  |  |  |  | 
O=C(CSc1ccc2nnc(-c3ccccc3)n2n1)N1CCCc2ccccc21 | 413% | -1120% | 207% | 112% | 2% (inactive) | 104% (inactive) | 101% (inactive) | 101% (inactive) | 103% (inactive) | 108% (inactive) | 
N#Cc1nc(COc2ccc(-c3ccccc3)cc2)oc1NCc1cccnc1 | 0% | 78.7% | 202% | 167% | 6.8% (inactive) | 156% [activator] (active) | 517% [activator] (active) | 364% [activator] (active) | 376% [activator] (active) | 565% (active) | 
COC(=O)c1ccccc1OCC(=O)N1CCN(c2ccc(Cl)cc2)CC1 | 461% | 7560% | 290% | 132% |  |  |  |  |  |  | 
Cc1ccc(N2C(=O)C3C(c4ccccc4)(C2=O)C3(c2ccccc2)c2ccccc2)cc1 (stereo not drawn) | 13.2% | 310% | 14.4% | 23.3% | -0.7% (inactive) | 91.8% (inactive) | 60.8% (active) | 80.2% (inactive) | 68.2% (active) | 75.7% (inactive) | 
CCOc1ccccc1NC(=O)c1cc(S(=O)(=O)N2CCC3(CC2)OCCO3)ccc1F | 4.15% | 139% | 15.2% | 33% |  |  |  |  |  |  | 
Cc1ccc(S(=O)(=O)NCC(=O)OCC(=O)N2CCc3ccccc32)cc1 | 604% | 93.8% | 139% | 117% | -1.7% (inactive) | 102% (inactive) | 99.5% (inactive) | 98.9% (inactive) | 99.7% (inactive) | 97.4% (inactive) | 
CCOC(=O)NNc1cc(C(F)(F)F)ccn1 | 148% | 84.9% | 66.9% | 133% | -0.7% (inactive) | 104% (inactive) | 107% (inactive) | 104% (inactive) | 102% (inactive) | 109% (inactive) | 
CC(=O)Nc1nc(N(C)C)nc(N(C)C)n1 | 28% | 162% | -0.2% | 25.1% | 3.9% (inactive) | 100% (inactive) | 103% (inactive) | 104% (inactive) | 104% (inactive) | 109% (inactive) | 
Cc1ccc(Cn2ccc(NC(=O)c3cc(C(C)C)on3)n2)cc1 | 47.2% | -20% | 43.9% | 55.8% |  |  |  |  |  |  | 
Cc1c(CN2CCCC(C(=O)c3cccc(Cl)c3)C2)c(=O)n(-c2ccccc2)n1C (stereo not drawn) | 97.1% | 50.3% | 230% | 95% | -1.5% (inactive) | 102% (inactive) | 106% (inactive) | 102% (inactive) | 103% (inactive) | 104% (inactive) | 107% (active)
Cn1c(=O)c2c(n(Cc3ccccc3)c1=O)NC(=O)C2CC(=O)N1CCc2ccccc2C1 (stereo not drawn) | -1.02% | 241% | 13.5% | 12.1% | 0.9% (inactive) | 100% (inactive) | 112% (inactive) | 95.4% (inactive) | 105% (inactive) | 102% (inactive) | 
CC(=O)N1CC[n+]2c(-c3ccc([N+](=O)[O-])cc3)csc21 | 12.8% | 114% | 102% | 63.1% | -0.8% (inactive) | 80.5% (inactive) | 67.2% (active) | 58% (active) | 66.7% (active) | 62.5% (inactive) | 57% (active)
Cc1ccccc1NC(=S)N(CCCN1CCOCC1)Cc1cccs1 | 181% | 80% | 106% | 118% | 2.8% (inactive) | 104% (inactive) | 102% (inactive) | 104% (inactive) | 102% (inactive) | 107% (inactive) | 105% (active)
O=C(CN1CCCCC1)N1c2ccccc2Sc2ccc(C(F)(F)F)cc21 | -6.83% | 241% | 27.5% | 22.7% |  |  |  |  |  |  | 

Source: PubChem BioAssay
